In ChEMBL document CHEMBL1157539, “Thousands of chemical starting points for antimalarial lead identification” (Nature, 2010) one finds IFI data, which are given here for 59 molecules.

Each structure is given as a SMILES string. Whole data set: some 13,000 compounds, median “IFI” near 4, cut for the highest 2% near 17. The full list was thinned out, with the highest values kept by preference.

A short description of the assay: GSK_TCMDC: Inhibition Frequency Index (IFI). The number of non-kinase HTS assays where a compound showed > 50 % inhibition, expressed as a percentage of the number of such assays in which the compound was tested. Format: functional.
In turn, `CN(C)c1ccc(CN2CCC(CNC(=O)c3cc(-c4cccc(F)c4)cs3)C2)cc1` (centres undefined) displayed an IFI of 6.12%.

In the case of `O=C(Nc1ccc(F)c(C(F)(F)F)c1)N[C@H]1CCN(CCCCCNC(=O)C2CC2c2ccc(Cl)c(Cl)c2)C1` (some centres undefined), the IFI was determined as 15.9%.

Molecule `CS(=O)(=O)NCCCNCc1ccc(-c2ccc(-c3nc4cc(C(F)(F)F)ccc4[nH]3)s2)cc1` gave an IFI of 4.95%.

`O=C(c1cc(C(=O)NC2CCCCC2)c(=O)n(C2CCCCC2)c1)c1cc(F)ccc1O` came in with an IFI of 19.4%.

In turn, `CCC(C)c1cccc(C(C)CC)c1OCCCON1C(N)=NC(N)=NC1(C)C` (centres undefined) had an IFI of 24.1%.

Regarding `CC(=O)Nc1ccc(C(=O)Nc2cccc(-c3cccc(-c4nc5cc(C(F)(F)F)ccc5[nH]4)c3)c2)cn1`, the IFI turned out to be 3.7%.

Turning to `COc1ccccc1CCNc1nc(C)cc(N[C@@H](Cc2ccccc2)C(=O)NCCCOC(C)C)n1`, the IFI came out at 0%.

In turn, `CN(C)c1ccc(-c2ccc(C(=O)NC3CCN(Cc4cccc(C(F)(F)F)c4)CC3)s2)cc1` registered an IFI of 11.1%.

Take `Cc1noc(C)c1-c1cccc(CNCc2cccc(-c3cccc(-c4nc5ccccc5[nH]4)c3)c2)c1`: the IFI was 3.92%.

With `CC(Cc1ccc(OCCN2CCN(c3ccc(Cl)cc3)CC2)cc1)NCC(O)c1cccc(C(F)(F)F)c1` (centres undefined), the IFI is 18.1%.

For `CN(C)c1c(CNCCCCCCNCc2ccc3ccccc3c2N(C)C)ccc2ccccc12`, the IFI was found to be 15.7%.

Molecule `O=C(NC1CCN(Cc2ccc3c(c2)OCCO3)CC1)c1ccc(-c2cccc(C(F)(F)F)c2)s1` yielded an IFI of 22%.

In turn, `CC(Cc1ccc(OCCN2CCN(c3cccc(Cl)c3)CC2)cc1)NCC(O)c1cccc(Cl)c1` (centres undefined) came in with an IFI of 16.4%.

For the molecule `CCOC(=O)c1ccc(NC(=O)Nc2ccc(-c3cccc(-c4nc5cc(F)ccc5[nH]4)c3)cc2)cc1`, the IFI amounted to 4.95%.

Consider `O=C(Nc1ccc(C(F)(F)F)cc1)Nc1cccc([N+](=O)[O-])c1`, for which the IFI amounted to 19.1%.

`Cc1nc(-c2cccc(Nc3nccc(NCC(O)c4ccccc4C(F)(F)F)n3)c2)cs1` (centres undefined) showed an IFI of 22.8%.

The molecule `CN(C)c1ccc(CN2CCC(NC(=O)c3ccc(-c4ccc(N(C)C)cc4)s3)CC2)cc1` showed an IFI of 15.5%.

`CCN(CC)CCN(Cc1ccc(-c2ccc(C(F)(F)F)cc2)cc1)C(=O)Cn1c(SCc2ccc(F)cc2)cc(=O)c2ccccc21` came in with an IFI of 7.64%.

With `Cc1cccc2nc(-c3ccc(-c4cccc(NC(=O)Nc5ccc(F)c(F)c5F)c4)cc3)[nH]c12`, the IFI was 2.91%.

`c1ccc(CCNc2ccnc(Nc3ccc4[nH]nnc4c3)n2)cc1` displayed an IFI of 3.23%.

As for `Cc1cc(NCCC(=O)NCCOc2ccccc2)nc(NCCOc2ccccc2)n1`, the IFI stood at 4.88%.

`O=C(NC1CCN(CC2(c3ccccc3F)CCCC2)CC1)c1cc[nH]n1` registered an IFI of 0%.

Regarding `Clc1ccc(OCCC2CCN(CCCCCCN3CCCCC3)CC2)cc1Cl`, the IFI was found to be 9.87%.

In turn, `O=C(CCc1c[nH]cn1)Nc1ccc(-c2ccc(-c3nc4cc(F)ccc4[nH]3)cc2)cc1` showed an IFI of 6.48%.

For the molecule `COc1cccc(OC)c1CN1CCC(N(C)CCCCCCCCCN2CCC(OC(=O)Nc3ccccc3-c3ccccc3)CC2)CC1`, the IFI was 17.3%.

Take `Cc1cccc2nc(-c3ccc(-c4cccc(CNCCCNS(C)(=O)=O)c4)s3)[nH]c12`: the IFI came to 3.96%.

The molecule `Cc1cc2nc(-c3ccc(/C=C/C(=O)NC4CCN(Cc5ccccc5)CC4)cc3)[nH]c2cc1C` registered an IFI of 3.76%.

In the case of `Nc1c(I)cc(C(=O)Nc2ccc3nc4c(c(N)c3c2)CCCC4)cc1I`, the IFI turned out to be 22.8%.

`Cc1cccc2nc(-c3cccc(-c4ccc(NC(=O)Nc5ccc(Cl)c(Cl)c5)cc4)c3)[nH]c12` yielded an IFI of 7.07%.

Consider `CS(=O)(=O)NCCCNCc1ccc(-c2ccc(-c3nc4cc(F)ccc4[nH]3)cc2)cc1`, for which the IFI was 5.94%.

`CC(C)(C)c1ccc(C(=O)Nc2cccc(Nc3c(C(=O)NCc4cccc(C(F)(F)F)c4)cnc4c(O)cccc34)c2)cc1` yielded an IFI of 3.68%.

On to `Nc1nccc2ccc(-c3ccsc3)cc12`, for which the IFI was 10.1%.

The molecule `COc1ccc(CNC2Cc3ccccc3C2)cc1-c1ccc(S(=O)(=O)NCc2ccccc2)s1` yielded an IFI of 12.3%.

Consider `Oc1ccc(CCNc2nc(NCc3ccccc3-c3ccc(C(F)(F)F)cc3)nc(N3CCCNCC3)n2)cc1`, for which the IFI amounted to 14.9%.

In turn, `O=c1[nH]ccc2nc(N[C@@H]3CCCNC3)nc(Nc3ccc(S(=O)(=O)N4CCOCC4)cc3)c12` displayed an IFI of 0%.

`N=C1N=C(N)NC2(CCCCC2)N1OCCCOc1cccc2ccccc12` came in with an IFI of 9.16%.

With `O=C(/C=C/c1ccc(Cl)c(Cl)c1)NCCCCCN1CCCC(CCCNC(=O)Nc2ccc(C(F)(F)F)cc2)C1` (centres undefined), the IFI was determined as 11.3%.

In the case of `Cc1ccccc1CCNC(=O)c1cnc(N2CCN(c3ccncc3)CC2)c(Cl)c1`, the IFI was 20.8%.

In turn, `N#Cc1cc(C(=O)c2cc(Br)ccc2O)cn(C2CCCCC2)c1=O` had an IFI of 2.78%.

`COc1ccc(CCNCCCCCCNCCc2cccc([N+](=O)[O-])c2)cc1OC` yielded an IFI of 0%.

Regarding `O=C(Cn1c(SCc2cccc(F)c2F)cc(=O)c2ccccc21)N(CCCn1ccnc1)Cc1ccc(-c2ccc(C(F)(F)F)cc2)cc1`, the IFI came out at 2.17%.

For `CCOC(=O)c1ccc(NC(=O)N[C@H]2CCN(CCCCCNC(=O)/C=C/c3ccc(Cl)c(Cl)c3)C2)cc1`, the IFI came out at 7.91%.

The molecule `CCOc1cc2ccccc2cc1CNCCCCCCNCc1cc2ccccc2cc1OCC` registered an IFI of 11.5%.

In turn, `Cc1noc(C)c1-c1cccc(CNCc2ccc(-c3ccc(-c4nc5cc(F)ccc5[nH]4)cc3)cc2)c1` had an IFI of 8.91%.

`CN1CCN(CC(=O)Nc2cccc(-c3cccc(-c4nc5ccccc5[nH]4)c3)c2)CC1` gave an IFI of 1.8%.

For `CCn1c(-c2nonc2N)nc2c(-c3cccc(NC(=O)NCc4ccccc4)c3)ncc(OCCCN)c21`, the IFI was determined as 12.9%.

`O=C(Cc1cccc(O)c1)Nc1ccc(-c2cccc(-c3nc4cc(C(F)(F)F)ccc4[nH]3)c2)cc1` registered an IFI of 8.93%.

`CCc1c(C(=O)NC2CCC(N3CCC(c4ccccc4OC)CC3)CC2)[nH]c2ccc(OC)cc12` (centres undefined) yielded an IFI of 6.45%.

As for `O=C(O)c1cccnc1Sc1ccc(Cl)cc1`, the IFI was determined as 0%.

`COc1ccc(Cc2cccc(C(C(=O)NCc3cc(Cl)cc(Cl)c3)N3CCN(C)CC3)c2)cc1` (centres undefined) had an IFI of 7.75%.

`Cc1cc(N(C)C)nc(Nc2ccc(NC(=O)c3c(F)cccc3Cl)cc2)n1` returned an IFI of 1.89%.

`CC(CNC(=O)[C@H]1CNCCN1C(=O)CCCc1ccccc1)c1ccccc1` (some centres undefined) showed an IFI of 2.84%.

As to `COc1cc2nc(SCCCC#N)n(C3CCCCCC3)c(=N)c2cc1OC`, the IFI came out at 3.6%.

Turning to `Oc1ccc(CCNc2nc(NCCCOc3ccccc3-c3cccc(C(F)(F)F)c3)nc(N3CCNCC3)n2)cc1`, the IFI was 10.5%.

Molecule `Cc1nc(-c2cccc(Nc3nccc(NCC(O)c4ccccc4)n3)c2)cs1` (centres undefined) gave an IFI of 24.1%.

The molecule `COc1ccc(-c2cc(C(=O)N[C@@H](CC3CCCCC3)C(=O)NCCN3CCCC3)ccc2O)cc1` showed an IFI of 3.45%.

For the molecule `O=C(NC1CCC(N2CCC(O)(c3ccc(F)cc3)CC2)CC1)c1cc2ccccc2[nH]1` (centres undefined), the IFI amounted to 1.54%.

For the molecule `Cc1cc2cc(-c3ccc(CN)cc3)ccc2nc1N`, the IFI is 3.88%.

The molecule `CC1(C(=O)Nc2ccc([N+](=O)[O-])cc2O)CC2c3ccccc3C1c1ccccc12` (centres undefined) registered an IFI of 17.4%.
